# This is one part of a sample in which hits are shown more often than they occur.
# Pf Dd2 growth = blocks in vitro growth of P. falciparum Dd2; P. falciparum Dd2 growth, SYBR Green, 72 h; Potency, µM (top dose mostly 28.9 µM), usual class: inhibitors; 120,000 tested, 4.3% active; AID 1347417; active means well fitted inhibition curve with a large enough effect; further: nearly all actives have a fitted effect of over 65% in size
#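 Infected erythrocytes (Dd2, 0.3% parasitemia, 2.5% hematocrit final) are added to compound in RPMI-1640/Albumax II medium, grown 72 h at 37C in low oxygen, then lysed with saponin/Triton-X containing SYBR Green and read by fluorescence.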
# Hits are given with their value; 0 = inactive; [ ] = dose if it differs, or a comment.
SMILES,Pf Dd2 growth
Cc1cc(C(=O)NCC2(COc3ccc(C(F)(F)F)cn3)C[C@@H](O)[C@@H](O)C2)n(C)n1 (some centres not stated),0
COc1cccc(CN2C(=O)OC3(CCN(C(=O)c4ccn(C)n4)CC3)C2(C)c2cccnc2)c1 (configuration not stated),0
CCC(C(=O)NCc1nnc2c(-c3nc(C(C)C)no3)cccn12)c1ccccc1 (configuration not stated),0
Cc1noc(C)c1S(=O)(=O)N1CCC2(CC1)NCCc1c2[nH]c2ccccc12,5µM
O=C(c1cccc(F)c1)N1CCCC(c2noc(COc3ccccc3)n2)C1 (configuration not stated),0
CC(=O)NCC(=O)N1CC(F)(F)C[C@H]1c1nc(C2CC2)no1,0
COc1cc2c(cc1Oc1ccccc1)NC(=O)C21CCN(CCC(C)C)CC1,6.3µM
Cc1ccncc1C(=O)N1CCC2(CC1)c1[nH]c3ccccc3c1CCN2C,0
CN(C(=O)CSc1nnc(-c2ccc([N+](=O)[O-])cc2)o1)C1CCCCC1,0
CCc1cccc(NC(=O)c2ccc3c(c2)N(C)C2CCCCCN2C3=O)c1 (configuration not stated),0
COc1ccc(-c2cnc3[nH]cc(CC(=O)Nc4ccc(C(F)(F)F)cc4)c3c2)cc1,0
CC(C)Cc1cc(C(=O)N2CCc3nc(-c4ccccc4)[nH]c3C2)nc(=O)[nH]1,0
CNC(C)c1ccc(C(F)(F)F)cc1 (configuration not stated),0
Cc1ccc([S+](=O)([O-])N2CCc3nc(C)nc(-c4ccc(Cl)cc4)c3CC2)cc1,0
CN(Cc1cc(-c2ccncc2)no1)C(=O)CCc1cc2n(n1)CCCNC2,0
Cc1ccn2c(Nc3ccccc3C)c(-c3ccc(N4CCOCC4)cc3)nc2c1,6.31µM
CN1CC2(CCCN(Cc3cc(F)ccc3-n3cccn3)C2)OC1=O (configuration not stated),0
O=C(O)c1ccc(CC2CCN(C(=O)C3CC3)CC2)cc1,0
COc1ccc(NC(=O)Cc2c[nH]c3ncc(-c4ccccc4)cc23)cc1,0
Cc1ccccc1C(=O)N(C)Cc1cccc(C(F)(F)F)c1,14.1µM
COCCCNC(=O)C1COC2(CCCCC2)N1C(=O)c1c(OC)cccc1OC (configuration not stated),6.31µM
Cc1n[nH]c(C)c1CNC(=O)CCC[C@@H]1[C@H]2CCCN3CCC[C@@H](CN1Cc1ccccc1)[C@@H]23,0
COc1cc2c(cc1Oc1ccccc1)NC(=O)C21CCN(Cc2ccccc2)CC1,0
COc1ccc(-c2nc(C)nc3c2CCN(C(=O)c2ccc(C)cc2)CC3)cc1,0
Cc1noc([C@@H](C)NC(=O)C2CCCC2)c1C(=O)O,0
SMILES,Pf Dd2 growth
Cc1ccc(Nc2c(-c3ccc(N4CCOCC4)cc3)nc3ccc(Cl)cn23)cc1,0
COCCN1C(=O)CS(=O)C12CCN(S(=O)(=O)c1cn(C)cn1)CC2 (configuration not stated),0
COc1cc2c(cc1CCc1ccccc1)N(C(=O)CC(C)C)CC21CCN(C(C)=O)CC1,4µM
Cc1ccc(-c2cc(C(=O)N3CCN(S(=O)(=O)c4ccc(Br)s4)CC3)[nH]n2)c(C)c1,13µM
CC(C)c1nc2c(c(-c3ccc(Cl)cc3)n1)CCN([S+](=O)([O-])c1ccccc1)CC2,11µM
COCC(=O)N1CCC2(CC1)C(=O)Nc1cc(Oc3ccccc3)c(OC)cc12,0
CN(C)CCCC(=O)NC[C@@H]1CC[C@H]2C[C@@H]1C2(C)C,10µM
O=C(c1cccs1)N1CCc2n[nH]c(=O)n2CC1,0
O=C1[C@@H]2C[C@@H](CN2C2CCC2)Oc2ccccc2N1Cc1ccc(OC(F)(F)F)cc1,6.3µM
Cc1ccc(-c2nc3ccc(Cl)cn3c2Nc2ccccc2C)s1,0
CS(=O)(=O)N1CCC(OC2CCN(C(=O)NC3CCCCC3)CC2)CC1,0
Cc1ccc(CNS(=O)(=O)c2ccc3c(c2)CN(C(=O)c2cccnc2)CC3)o1,0
O=C1[C@H]2CN(Cc3ccc(Cl)cc3)C[C@H]2C(=O)N1CCc1ccccc1,0
O=C(CCC1CCN(C(=O)c2ccccc2Cl)CC1)NC1CCS(=O)(=O)C1 (configuration not stated),0
COc1ccc(S(=O)(=O)NC[C@H]2C[C@@H]3CCN2C[C@@H]3CN2CCCCC2)cc1,0
CCN1c2cc(C(=O)Nc3ccc(Br)c(C)c3)ccc2C(=O)N2CCCCC21 (configuration not stated),5.62µM
COc1ccc(-c2cc(N3CCCC(NC(=O)c4cccc(N(C)C)c4)C3)n[nH]2)cc1 (configuration not stated),0
CC1(C)CN(Cc2nnc(-c3cccc(F)c3)o2)CC[C@]1(C)O,0
COc1ccc(-c2nc(C)nc3c2CCN(C(=O)c2ccc4c(c2)OCO4)CC3)cc1,0
CCc1cccc(NC(=O)c2ccc3c(c2)N(CC)C2CCCCN2C3=O)c1 (configuration not stated),4.47µM
O=C(NC1CCCN(c2cc(-c3ccc(F)cc3)[nH]n2)C1)c1cc(Cl)ccc1F (configuration not stated),0
CC1(C)[C@H]2CC[C@@H](CNC(=O)c3cncc(Br)c3)[C@@H]1C2,0
CCN1c2cc(C(=O)NCc3cccc(C)c3)ccc2C(=O)N2CCCCC21 (configuration not stated),0
